FLuc modulator = qHTS profiling assay for firefly luciferase inhibitor/activator using purifed enzyme and Km concentrations of substrates (counterscreen for miR-21 project) | Luciferin 4-monooxygenase (Photinus pyralis), P08659 | purified FLuc, Km substrates, luminescence inhibition | Potency, µM (series often up to 57.5 µM), inactives show at the highest dose activity change, negative = inhibition, most hits filed as inhibitors | hit rate 6.9% among 360,000 | AID 588342, 2011;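 also: plate controls were vehicle for no effect and reference inhibitor for full effect; nearly all actives have a fitted effect of over 55% in size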
Target sequence (P08659 whole entry, looked up): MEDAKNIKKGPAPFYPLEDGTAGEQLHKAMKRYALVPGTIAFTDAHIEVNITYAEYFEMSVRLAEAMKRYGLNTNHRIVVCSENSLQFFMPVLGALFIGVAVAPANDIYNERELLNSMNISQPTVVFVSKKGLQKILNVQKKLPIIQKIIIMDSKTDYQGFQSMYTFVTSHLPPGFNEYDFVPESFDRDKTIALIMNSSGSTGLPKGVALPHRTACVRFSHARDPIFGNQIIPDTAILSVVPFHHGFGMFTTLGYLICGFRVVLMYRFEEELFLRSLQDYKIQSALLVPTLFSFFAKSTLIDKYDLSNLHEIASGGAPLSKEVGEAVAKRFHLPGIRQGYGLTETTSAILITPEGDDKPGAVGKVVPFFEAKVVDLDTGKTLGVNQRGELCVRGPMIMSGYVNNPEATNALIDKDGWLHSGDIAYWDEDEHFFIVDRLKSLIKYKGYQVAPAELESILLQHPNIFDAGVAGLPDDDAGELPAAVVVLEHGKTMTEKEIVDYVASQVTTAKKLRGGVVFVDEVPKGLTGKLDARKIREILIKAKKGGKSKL
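Purified P. pyralis luciferase (10nM final) with 10uM D-luciferin and 10uM ATP (Km levels) in 50mM Tris acetate pH 7.5, 10mM Mg acetate, 0.01% Tween-20, 0.05% BSA; qHTS 6-point titration, ~60 µM downward; luminescence read.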
SMN2 splice enh = qHTS Assay for Enhancers of SMN2 Splice Variant Expression; HEK293 SMN2-luciferase splicing reporter, luminescence, 30-36 h; Potency, µM (highest dose often 46.1 µM), inactives show at the highest dose activity change, positive = activation, most hits filed as activators; hit rate 2.8% among 210,000; AID 1458, 2008; also: % of control where 0% means no effect; nearly all actives have a fitted effect of over 55% in size
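qHTS luciferase splicing reporter: luminescence rises when SMN2 exon 7 is included in transfected HEK293 cells. Compound exposure lasted 30-36 h at 37C, with 4.5 mM final sodium butyrate as control, followed by a ONE-Glo read.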
ELG1 repair inh = qHTS screen for small molecules that inhibit ELG1-dependent DNA repair in human embryonic kidney (HEK293T) cells expressing luciferase-tagged ELG1. HEK293T ELG1-luciferase reporter, luminescence, 16 h; DNA damage induced by 5-fluorouridine. Potency, µM (series often up to 46.1 µM), without a hit: at the highest dose activity change, negative = inhibition, actives largely listed as inhibitors. hit rate 2.3% among 330,000. AID 504467, 2011; also: % is scaled to controls: 0 for no effect and ±100 for the full control effect; nearly all actives have a fitted effect of over 55% in size
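Quantitative HTS, concentration-response format. 2,000 cells/well co-treated with 5-fluorouridine and compound, 16 hr in 5% CO2 at 37 °C; ONE-Glo luminescence read after 30 min.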
ELG1 genotoxic = qHTS screen for small molecules that induce genotoxicity in human embryonic kidney (HEK293T) cells expressing luciferase-tagged ELG1; HEK293T ELG1-luciferase reporter, luminescence, 16 h; Potency, µM (series often up to 46 µM), for inactives: top-dose activity change, positive = activation, actives largely listed as activators; hit rate 1.3% among 330,000; AID 504466, 2011; also: % of control where 0% means no effect; nearly all actives have a fitted effect of over 60% in size
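ELG1-luciferase HEK293T cells, 2,000/well; compound pinned in; 16 hr, 37 °C, 5% CO2; ONE-Glo, 30 min RT; luminescence on CCD imager.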
Rab9 promoter act = qHTS Assay for Rab9 Promoter Activators | hit rate 2.8% among 320,000 | Huh7 Rab9 promoter-luciferase reporter, luminescence, 24 h | Potency, µM (titrated, usually from 9.22 µM), without a hit: top-dose activation, negative = inhibition, most hits filed as activators; also: % of control where 0% means no effect; nearly all actives have a fitted effect of over 60% in size
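Using Huh7 cells stably transfected with Rab9 promoter–luciferase, compounds were incubated 24 h at 37 °C, 5% CO2; luciferase luminescence was read 10 min after reagent addition.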
NPC1 promoter act = qHTS Assay for NPC1 Promoter Activators; Huh7 NPC1 promoter luciferase reporter, 24 h; Potency, µM (titrated, usually from 9.22 µM), for inactives: at the top dose activation, most hits filed as activators; hit rate 2.4% among 320,000; AID 485313, 2010; also: % of control where 0% means no effect; nearly all actives have a fitted effect of over 60% in size
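Quantitative HTS used a cell-based reporter: Huh7 cells stably bearing the NPC1 promoter upstream of luciferase were treated with compounds for 24 h, and promoter activation was read as luminescence.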
* hit, by the source's call; ? = inconclusive; / = no result shown; [ ] = another dose, or the depositor's remark. Shown are actives, neighbours in structure and some others; about 9.2% of the full set was active somewhere. Calls follow the shape of the dose curve; as a rule, active = well fitted curve in the direction sought with a large enough effect; inconclusive = small, poorly fitted or top-dose-only effect, or another doubt; inactive = no such curve, though single readings can be large; an effect the other way counts as inactive or inconclusive. Potency is read from the fitted curve at half-maximal effect.

SMILES | FLuc modulator | SMN2 splice enh | ELG1 repair inh | ELG1 genotoxic | Rab9 promoter act | NPC1 promoter act
O=C(CN1C(=O)S/C(=C\c2cccc(Cl)c2)C1=O)NC1C=CS(=O)(=O)C1 (stereo not given) | -1.8% | / | 4.5% | 9.0% | 8.6% | -15.2%
CCCN1C(=O)/C(=C/c2ccc(N3CCOCC3)cc2)NC1=S | ? | -31.3% | -21.7% | -3.5% | 0.7% | 0.0%
O=C1c2ccccc2C(=O)C1(CO)c1ccccc1 | 15.1µM* | 166.2% | ? | -7.8% | ? | 26.1%
O=C(CCN1C(=O)/C(=C/c2ccccc2Cl)SC1=S)N1CCCC1 | 26.9µM* | / | ? | -9.0% | -27.2% | -21.7%
Cc1ccc(S(=O)(=O)N2CCCc3cc(NC(=O)c4c(F)cccc4F)ccc32)cc1 | -0.5% | / | 23.1µM* | -2.1% | 0.0% | -3.7%
Cc1ccc(OCCn2cnc3ccccc3c2=O)c([N+](=O)[O-])c1 | ? | 15.8µM* | ? | ? | 1.78µM* | 2.82µM*
CSCCC(Nc1ncnc2ccc(Br)cc12)C(=O)O (stereo not given) | 1.3% | 5.5% | 0.0% | 0.2% | 0.3% | 0.3%
Cc1nn(-c2ccccc2)c2c1C(c1ccc([N+](=O)[O-])cc1)N1C(=N2)C(=O)Nc2ccccc21 (stereo not given) | -1.7% | -31.4% | 23.1µM* | -7.6% | -0.3% | -2.3%
CC(=O)Oc1ccc2c(c1)O/C(=C\c1ccncc1)C2=O | ? | / | 9.0% | 1.1% | 1.0% | -2.9%
CC(C)c1ccc(/C=C/C(=O)Nc2ccc(CN3CCOCC3)cc2)cc1 | 12µM* | / | 9.2µM* | -14.9% | -21.4% | -13.7%
CC(C)c1ccc2[nH]c3c(c2c1)CCC/C3=N\NC(=O)c1ccncc1 | -1.7% | / | 18.3µM* | -15.6% | -8.0% | -5.7%
Nc1cccc(-c2cnc3ccccc3n2)c1 | 7.57µM* | / | ? | 9.2µM* | ? | 2.51µM*
O=C(COc1ccc(Cl)cc1Cl)Nc1cccc(-c2ccc(N3CCOCC3)nn2)c1 | 0.426µM* | / | ? | 1.83µM* | 1µM* | ?
CCOc1ccc(C(=O)c2ccccc2C(=O)O)cc1OCC | 1.2% | 3.3% | 2.0% | 2.5% | -4.1% | -2.0%
COC(=O)[C@@H]1O[C@@H](SCCN)[C@@H](O)[C@H](O)[C@H]1O | / | 1.1%[9.22 µM] | / | / | / | /
COc1cc(C=O)ccc1OCc1ccncc1 | ? | / | 11.8% | 0.5% | 0.7% | -6.7%
C(=N\Nc1ncnc2sc3c(c12)CCC3)/c1cccs1 | -19.5% | -47.1% | ? | -6.3% | -1.1% | -7.2%
O=C(Nc1ccc2c(c1)OCCO2)NC12CC3CC(CC(C3)C1)C2 | 6.01µM* | 22.4µM* | ? | ? | 1.26µM* | 2.51µM*
COc1ccc(-c2nc3sc(CCNC(=O)c4cccc(C(F)(F)F)c4)c(C)n3n2)cc1 | 6.75µM* | / | / | / | / | /
O=C(Nc1ccc2ccccc2n1)Nc1ccccc1F | 0.5% | / | ? | 4.2% | 24.1% | ?
O=C(O)c1ccc(NC(=O)c2ccccc2NC(=O)c2cccc(Br)c2)cc1 | 10.7µM* | / | 10.3% | 4.9% | -2.3% | -1.8%
CC(=O)Nc1ccc2nc(C)n(Cc3ccc(Cl)cc3)c(=O)c2c1 | -29.0% | 12.6µM* | ? | ? | 24.9% | ?
Cc1cc(C(=O)CSc2nc(N)cc(N)n2)c(C)n1-c1cccc(C(F)(F)F)c1 | 1.0% | -29.5% | -11.4% | -0.8% | -5.4% | -1.2%
CC(C(=O)N(C)C1CCCCC1)N1CCC(C(N)=O)CC1 (stereo not given) | -11.1% | / | -2.4% | -5.8% | 0.7% | 2.2%
COC(=O)COc1ccc2c(=O)c(-c3ccccc3)coc2c1 | 16.9µM* | / | 5.6% | -1.9% | 1.3% | 2.9%
SMILES | FLuc modulator | SMN2 splice enh | ELG1 repair inh | ELG1 genotoxic | Rab9 promoter act | NPC1 promoter act
O=C(CSc1nc2nc3c(cc2c(=O)n1-c1ccccc1)CCCC3)Nc1cccc2ccccc12 | 0.4% | 13.4% | ? | -1.7% | -4.2% | 1.2%
Cc1nc2c3ccccc3nc(NNC(=O)CCC(=O)N3CCN(c4cccc(C(F)(F)F)c4)CC3)n2n1 | -16.7% | -10.8% | / | / | / | /
CC(C)COc1ccc(-c2nnc(-c3ccncc3)o2)cc1 | 3.38µM* | 19.1% | ? | 14.6% | 0.631µM* | 1.12µM*
COc1cccc(OCc2nc3ccccc3n2C)c1 | 10.7µM* | 15.8µM* | / | / | / | /
CCC/C=C(\CCC)C(NC(=O)c1ccc(C(F)(F)F)cc1)c1ccc(C(F)(F)F)cc1 (stereo not given) | / | -20.9% | / | / | / | /
COc1cc(N=c2ssnc2Cl)c(OC)cc1Cl | 16.9µM* | 0.0% | ? | -2.8% | 1.4% | -1.0%
c1ccc(NC2=Nc3cccc4cccc2c34)cc1 | 15.1µM* | -44.0% | ? | 13.8% | -2.0% | 1.3%
CC(C)CCN1CCN=C1Nc1ccccc1 | -0.9% | / | 7.1% | -2.3% | -4.8% | 1.5%
Fc1ccc([C@H]2CCNCC2COc2ccc3c(c2)OCO3)cc1 (stereo not given in full) | / | 0.8% | / | / | / | /
COc1ccc(C2=Nc3cccc4cccc(c34)N2)cc1 | 5.36µM* | 3.6% | 14.8% | -0.4% | -25.7% | 4.9%
O=S(=O)(c1ccc(-c2nnc(SCc3ccccc3)o2)cc1)N1CCCC1 | 1.3% | -12.4% | ? | -9.9% | -4.4% | 0.0%
Cc1ccc(NC(=O)CSc2ncnc3ccccc23)cc1S(=O)(=O)N1CCCCC1 | -19.9% | -28.7% | ? | 1.6% | -6.7% | -1.9%
CCc1ccc2nc(Nc3nc(COC)cc(=O)[nH]3)nc(C)c2c1 | -15.9% | -33.5% | -40.7% | -0.3% | 1.1% | -1.6%
Cc1ccc(CNC(=O)C2CCN(S(=O)(=O)c3c(C)noc3/C=C/c3cccs3)CC2)cc1 | 5.8% | -4.4% | / | / | / | /
O=C(NCc1ccc(F)cc1)C1CCCN(c2nc3ccsc3c(=O)s2)C1 (stereo not given) | 0.0% | -4.6% | -6.6% | 0.1% | -5.1% | 1.2%
CCNc1ccccc(-c2ccc3ccccc3n2)c1=O | 12µM* | 11.2µM* | ? | ? | ? | ?
CCCc1c(C(=O)NNc2ccc(C)cc2)cnn1-c1ccccc1 | 0.8% | / | 7.3µM* | 4.9% | -4.9% | 2.5%
COc1nnc(-c2ccc(N3CCCCC3)c(NC(=O)c3ccccc3Cl)c2)c2ccccc12 | 5.6% | 30.8% | / | / | / | /
CCN(CC)S(=O)(=O)c1ccc2c(c1)c(=O)c(C(=O)NCc1ccccc1Cl)cn2C | -14.3% | -3.6% | / | / | / | /
O=C(CSc1nc2c([nH]c3ccccc32)c(=O)n1-c1ccc(F)cc1)N1CCCc2ccccc21 | -1.4% | / | / | / | / | /

Assay outcomes (PubChem BioAssay)
